eLon inh: inhibitors of E. coli Lon protease, primary screen, biochemical, fluorescence polarization; purified E. coli Lon protease; inhibition, % at 7.94 µM; hit rate 0.42% among 360,000; AID 602123, 2011; in the data active means inhibition above about 13%, passing the limit was not always enough
BCLXL inh: inhibitors of human Bcl-xL, primary screen, biochemical, fluorescence polarization, HTS; Bcl-2-like protein 1 (Homo sapiens), Q07817; GST-Bcl-xL / FITC-Bim BH3 peptide fluorescence polarization; inhibition, % at 10.9 µM; hit rate 0.7% among 320,000; AID 2129, 2009;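 active means inhibition above the mean of all tested compounds plus 3 SD, cutoff set per campaign, cut at about 30% in these data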;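 further: inhibitors lower millipolarization by displacing the labeled peptide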
EBV gp42 block: Epstein-Barr virus gp42 inhibitors, primary screen, biochemical, uHTS, fluorescence polarization | Glycoprotein 42 (Epstein-Barr virus (strain AG876)), Q1HVG2 | Fluorescence polarization binding assay, mP read-out | inhibition, % (tested at 21.74 µM) | hit rate 0.42% among 220,000; in the data active means inhibition above about 50%
Target sequence (Q1HVG2 whole entry, looked up): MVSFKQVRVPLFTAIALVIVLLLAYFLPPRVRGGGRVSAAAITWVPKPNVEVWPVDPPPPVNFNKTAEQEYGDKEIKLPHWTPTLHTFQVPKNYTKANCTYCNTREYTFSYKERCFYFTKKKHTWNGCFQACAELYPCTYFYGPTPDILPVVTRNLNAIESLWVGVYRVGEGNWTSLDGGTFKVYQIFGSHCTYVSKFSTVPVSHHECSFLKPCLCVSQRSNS
MEX-5 binding: MEX-5 zinc finger RNA-binding disruptors – biochemical, C. elegans, fluorescence polarization, MLPCN library, primary screen. Zinc finger protein mex-5 (Caenorhabditis elegans), Q9XUB2. AID 1832, 2009. hit rate 0.38% among 300,000. MEX-5/FITC-TCR2 RNA binding; stronger effect = lower value. activity score (negative = inhibition of binding), % at 10 µM;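 active means inhibition past about -25% in most replicates, and total fluorescence under double the plate's negative control median, limit read from the data; inconclusive means replicates evenly split on the limit, or fluorescence at least double controls; inactive means too little inhibition in most replicates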
MCL1-BIM inh: inhibitors of MCL1 binding to BIM-BH3, primary screen, biochemical, fluorescence polarization | Induced myeloid leukemia cell differentiation protein Mcl-1 (Homo sapiens), Q07820 | GST-MCL1 / FITC-Bim-BH3 fluorescence polarization | inhibition, % at 10.9 µM | hit rate 0.68% among 320,000 | AID 2057, 2009;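 active means inhibition above the mean inhibition of all tested compounds plus 3 SD, set per campaign, cut at about 40% in these data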;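 further: higher means more loss of mP so more displacement of Bim peptide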
Target sequence (Q07820 whole entry, looked up): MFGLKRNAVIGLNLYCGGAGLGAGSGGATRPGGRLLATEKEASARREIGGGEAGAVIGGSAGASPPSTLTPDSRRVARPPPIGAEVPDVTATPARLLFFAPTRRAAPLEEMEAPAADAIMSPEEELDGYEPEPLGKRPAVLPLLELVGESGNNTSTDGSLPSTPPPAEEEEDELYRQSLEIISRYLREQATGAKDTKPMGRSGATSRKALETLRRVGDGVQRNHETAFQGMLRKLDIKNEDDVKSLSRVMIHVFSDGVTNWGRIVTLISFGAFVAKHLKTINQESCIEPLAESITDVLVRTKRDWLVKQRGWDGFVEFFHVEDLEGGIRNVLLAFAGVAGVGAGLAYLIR
GLD-1 TGE inh: GLD-1/TGE RNA complex disruptors, primary screen, biochemical, fluorescence polarization | hit rate 0.44% among 320,000 | Female germline-specific tumor suppressor gld-1 (Caenorhabditis elegans), Q17339 | purified GLD-1 + fluorescein TGE RNA | inhibition, % at 5.96 µM | AID 2280, 2010;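 active means percent inhibition above a per-plate cutoff, the plate mean of test compounds plus 3 SD, cut at about 30% in these data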
BCLXL inh confirm: Bcl-xL inhibitors blocking Bim BH3 binding, confirmation, counter-screen for MCL1 inhibitor project, biochemical, fluorescence polarization. shares compounds with MCL1-BIM inh. GST-Bcl-xL / FITC-Bim BH3 peptide FP binding. inhibition, % at 10.9 µM. hit rate 54% among 1,700. AID 2166, 2009;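 active means inhibition above a cutoff equal to the mean inhibition of all tested compounds plus 3 SD, cut at about 30% in these data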
MCL1 BIM confirm: inhibitors of MCL1 binding to BIM-BH3, confirmation, biochemical, fluorescence polarization, triplicate | GST-MCL1 / FITC-Bim-BH3 fluorescence polarization | inhibition, % at 10.9 µM | hit rate 61% among 1,700 | shares compounds with MCL1-BIM inh | AID 2168, 2009;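 active means inhibition above the average of all tested compounds plus 3 SD, cut at about 40% in these data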
GLD-1 TGE cf: GLD-1/TGE RNA binding inhibitors, retest, confirmation, biochemical, fluorescence polarization, triplicate. shares compounds with GLD-1 TGE inh. AID 2459, 2010. inhibition, % at 5.96 µM. GLD-1/FL-TGE RNA fluorescence polarization. hit rate 10% among 550;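 active means average inhibition across triplicates above the hit cutoff set in the primary screen, cut at about 32% in these data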
eLon confirm: E. coli Lon protease inhibitor retest, confirmation, biochemical, fluorescence polarization; AID 602230, 2012; purified E. coli Lon; shares compounds with eLon inh; hit rate 31% among 1,400; inhibition, % at 7.94 µM; in the data active means inhibition above about 16%
Each line names hits and unclear results; the compound was inactive in the other large screens (follow-up assays come after a bar, where shown). This is a sample that favours compounds with a hit; in the whole collection about 1.4% have one here.

Cc1oc(CN2CCOCC2)cc1C(=O)O	none
CC(C)(C)NC(=S)NNC(=O)c1cccc(Br)c1	none
CN1CC=C2C(C#N)=C(N)C(C#N)(C#N)[C@H](c3ccoc3)[C@H]2C1	eLon inh 130, BCLXL inh 146, EBV gp42 block 62, MEX-5 binding -66, MCL1-BIM inh 175, GLD-1 TGE inh 99 | BCLXL inh confirm 111 | MCL1 BIM confirm active | eLon confirm 109
CCN(CC)C(=O)C1c2ccccc2Oc2ccccc21	eLon inh active, BCLXL inh 195, MEX-5 binding inconclusive, MCL1-BIM inh active, GLD-1 TGE inh 169 (no result: EBV gp42 block) | BCLXL inh confirm 91 | MCL1 BIM confirm 126 | eLon confirm inactive
COc1cc(C(=O)NCC(c2ccco2)N2CCOCC2)cc(OC)c1OC (centres undefined)	none (no result: EBV gp42 block)
Cc1c2ccccc2nc2c(F)c(NCCO)c(F)c(F)c12	eLon inh 50, BCLXL inh 157, EBV gp42 block 187, MEX-5 binding -31, MCL1-BIM inh active, GLD-1 TGE inh 83 | BCLXL inh confirm active | MCL1 BIM confirm active | eLon confirm active
CN(Cc1ccccn1)C(=O)c1cc(COc2ccc(F)cc2Cl)on1	none (no result: BCLXL inh, EBV gp42 block, MEX-5 binding, MCL1-BIM inh, GLD-1 TGE inh)
Cc1ccc([N+](=O)[O-])cc1Nc1nc(N2CCCC2)nc(N2CCCC2)n1	none (no result: EBV gp42 block)
Cc1noc(C)c1NC(=O)N(C)C[C@H]1Oc2ccc(NC(=O)NC(C)C)cc2C(=O)N([C@H](C)CO)C[C@@H]1C	none (no result: BCLXL inh, EBV gp42 block, MEX-5 binding, MCL1-BIM inh)
O=c1c2cc(N3CCOCC3)ccc2[nH]c(=S)n1Cc1cccc(Cl)c1	none
CC1(OC(=O)C2CCCC2)C(=O)C=C2C=C(c3ccsc3)N(CC3CC3)C=C2C1=O (centres undefined)	none
CC1(C)CC(=O)C2=C(C1)OC(N)=C(C#N)C2c1cc2c(cc1[N+](=O)[O-])OCO2 (centres undefined)	eLon inh 104, BCLXL inh 186, EBV gp42 block 94, MEX-5 binding -56, MCL1-BIM inh active, GLD-1 TGE inh 141 | BCLXL inh confirm 108 | MCL1 BIM confirm 132 | eLon confirm 80
CCOc1cccc(C2C(C(=O)c3ccc(C)o3)=C(O)C(=O)N2c2nccs2)c1 (centres undefined)	eLon inh 98, BCLXL inh 121, EBV gp42 block 172, MEX-5 binding -71, MCL1-BIM inh 143, GLD-1 TGE inh 143 | BCLXL inh confirm 156 | MCL1 BIM confirm 183 | eLon confirm 118
CCOC(=O)c1c2c3c(cccc3n(C)c1=O)C(=O)c1ccccc1-2	eLon inh 144, BCLXL inh 55, MEX-5 binding inconclusive, MCL1-BIM inh 54, GLD-1 TGE inh 32 (no result: EBV gp42 block) | BCLXL inh confirm 76 | MCL1 BIM confirm 90 | GLD-1 TGE cf inactive | eLon confirm 65
FC(F)Oc1ccc(NC(=S)NCc2ccccc2)cc1	none
S=C(Nc1ccc(N2CCOCC2)cc1)Nc1ccc2nc(-c3ccco3)c(-c3ccco3)nc2c1	eLon inh 43, BCLXL inh 188, EBV gp42 block 111, MCL1-BIM inh active, GLD-1 TGE inh 129 | BCLXL inh confirm 118 | MCL1 BIM confirm 150 | eLon confirm 84
CC(C)c1ccc(CN2C(=O)NC3(CCCCCC3)C2=O)cc1	none (no result: EBV gp42 block)
O=[N+]([O-])c1ccc(Nc2nc(N3CCOCC3)nc(N3CCOCC3)n2)cc1	eLon inh 17.2 (no result: EBV gp42 block) | eLon confirm inactive
Nc1nnnn1/N=C/c1cc(Cl)cc(Cl)c1O	eLon inh 49, BCLXL inh 109, MCL1-BIM inh 133, GLD-1 TGE inh 78 (no result: EBV gp42 block) | BCLXL inh confirm 134 | MCL1 BIM confirm 148 | eLon confirm 73
O=C(C1=C(O)C(=O)N(c2nccs2)C1c1ccccc1)c1cc2ccccc2o1 (centres undefined)	eLon inh active, BCLXL inh 185, EBV gp42 block 157, MCL1-BIM inh active, GLD-1 TGE inh 174 | BCLXL inh confirm 177 | MCL1 BIM confirm active | eLon confirm 197
O=C1C=C(Nc2ccccc2O)c2ccccc2C1=O	eLon inh 43, BCLXL inh 83, MCL1-BIM inh 100, GLD-1 TGE inh 99 | BCLXL inh confirm inactive | MCL1 BIM confirm inactive | eLon confirm inactive
N#Cc1ccccc1OCC(=O)NNC(=O)CNC(=O)c1cccc(Br)c1	none (no result: EBV gp42 block, MEX-5 binding) | GLD-1 TGE cf inactive
COc1ccc2[nH]c(C)c(CCN(Cc3cccs3)C(=S)Nc3cccc(F)c3)c2c1	eLon inh 27, BCLXL inh 59, MCL1-BIM inh 63, GLD-1 TGE inh 53 | BCLXL inh confirm inactive | MCL1 BIM confirm inactive | GLD-1 TGE cf inactive | eLon confirm inactive
O=C(NN1CCCCC1)c1ccc(COc2ccc(Cl)cc2)cc1	none
Cc1cc([N+](=O)[O-])cnc1N1CCOCC1	none
C=CCOc1cccc(C2C(C(=O)c3ccc(C)o3)=C(O)C(=O)N2c2nccs2)c1 (centres undefined)	eLon inh 55, BCLXL inh 144, EBV gp42 block 179, MEX-5 binding -49, MCL1-BIM inh 162, GLD-1 TGE inh 130 | BCLXL inh confirm 137 | MCL1 BIM confirm 162 | eLon confirm 126
CC(=O)N/N=C/c1cc(C(C)C)cc(/C=N/NC(C)=O)c1O	eLon inh 69, BCLXL inh 93, EBV gp42 block 71, MCL1-BIM inh 100, GLD-1 TGE inh 143 | BCLXL inh confirm 92 | MCL1 BIM confirm 101 | eLon confirm 100

Screening data deposited in PubChem by several laboratories.
